Screens deposited in PubChem by National Center for Advancing Translational Sciences (NCATS).
Shown are actives, neighbours in structure and some others; about 10% of the full set was active somewhere.
Lamin A splicing: modulators of lamin A splicing; 200,000 compounds, 0.01% hits; Potency, µM (titrated, usually from 46.1 µM), for the others: at the highest dose ratio change, negative = inhibition, hits mostly inhibitors; HeLa LMNA splicing GFP/RFP minigene ratio, 48 h; AID 1487; active means well fitted inhibition curve with a large enough effect in the signal ratio, with a control signal flat, not every such curve was filed as active; inconclusive means small, poorly fitted or top-dose-only effect, or effect the other way, or a change in a side signal; the % refers to the signal ratio; further: potency means the concentration at half of the fitted maximal effect
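Read-out is the ratio of GFP to DsRed2 object intensity, acquired by 488 nm laser-scanning cytometry on HeLa lamin A-EGFP minigene reporter cells. Compound incubation 48 hrs at 37 °C in Opti-MEM with 2% FBS; DMSO 0.5% final.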
PNC inhibitor: blocks assembly of the perinucleolar compartment; PC3M PTB-GFP, PNC prevalence imaging, 16 h; stronger effect = lower value; activity change (PNC), negative = inhibition, % at 10 µM; 140,000 compounds, 3.1% hits;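 active means readout at or below -70, meaning at least 70% loss of cells showing the perinucleolar compartment, a nuclear body marking cancer cells; inconclusive means readout between -30 and a set limit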;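 further: plate controls were DMSO wells for no effect and camptothecin positive control wells for full effect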
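Read-out is percentage of cells bearing a perinucleolar compartment, from automated 20x imaging of fixed, Hoechst-stained PC3M PTB-GFP cells. Cells were seeded 4 h, then exposed 16 h to compound (23 nl of library stock) in duplicate plates.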
HPGD block: inhibitors of human 15-hydroxyprostaglandin dehydrogenase (HPGD); P15428; purified HPGD, NADH fluorescence kinetic, PGE2 substrate; Potency, µM, without a hit: at the top dose activity change, negative = inhibition, hits mostly inhibitors; 150,000 compounds, 4.3% hits; AID 894; further: potency means the concentration at half of the fitted maximal effect
Target sequence (P15428 whole entry, looked up): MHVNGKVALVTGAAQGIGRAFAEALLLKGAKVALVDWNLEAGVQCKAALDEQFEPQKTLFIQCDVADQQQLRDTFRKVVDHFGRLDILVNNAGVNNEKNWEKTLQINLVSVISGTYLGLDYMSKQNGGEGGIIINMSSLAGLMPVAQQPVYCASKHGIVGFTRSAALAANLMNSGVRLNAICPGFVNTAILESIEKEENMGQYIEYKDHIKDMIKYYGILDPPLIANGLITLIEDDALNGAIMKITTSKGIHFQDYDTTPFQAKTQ
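NADH formation kinetics: reaction with 30 uM PGE2 and 1 mM NAD+ (final), 20 nM enzyme, Tris-HCl pH 8 with Tween 20, after 15 min compound preincubation at room temperature. Fluorescence change, last versus first of five reads.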
IMPase inh: membrane-permeable compound that blocks inositol monophosphatase | CHO-M1 cells, IP1 accumulation, HTRF TR-FRET ratio | inhibition (IP1 accumulation), % at 46.1 µM | 120,000 tested, under 10 active | AID 901; active means well fitted curve in the direction sought with a large enough effect in the signal ratio, not every such curve was filed as active; inconclusive means small, poorly fitted or top-dose-only effect, or a change in a side signal; inactive means no such curve, though single readings can be large or run the other way; the % refers to the signal ratio;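 further: cells stimulated with carbachol in lithium chloride buffer; plate controls were DMSO basal wells for no effect and reference inhibitor wells for full effect; higher means more IMPase inhibition seen as more IP1 and lower FRET ratio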
Target sequence (P97697 whole entry, looked up): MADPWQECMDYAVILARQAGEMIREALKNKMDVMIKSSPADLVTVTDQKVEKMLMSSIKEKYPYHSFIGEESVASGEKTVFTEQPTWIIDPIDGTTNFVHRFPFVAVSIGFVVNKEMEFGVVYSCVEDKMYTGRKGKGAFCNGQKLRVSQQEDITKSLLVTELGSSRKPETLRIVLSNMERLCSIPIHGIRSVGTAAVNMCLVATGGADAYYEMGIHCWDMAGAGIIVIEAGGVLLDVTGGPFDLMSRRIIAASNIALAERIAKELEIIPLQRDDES
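Elevated IP1 in lysates lowers TR-FRET signal (665/620 ratio and 620 channel reported). Cells were CHO-M1, given carbachol (50 uM as added) plus 50mM LiCl, pH 7.4, 30 min, 37C; compounds titrated up to 46 uM; AC50 by Hill equation.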
KinaseGlo FLuc: blocks Kinase-Glo luciferase, a counter-screen artifact | 200,000 compounds, 0.28% hits | Potency, µM (doses to about 38.3 µM), inactives show at the top dose activity change, negative = inhibition, hits mostly inhibitors | Kinase-Glo luciferase, ATP luminescence, 8 min; active means well fitted inhibition curve with a large enough effect; inconclusive means small, poorly fitted or top-dose-only effect; further: potency means the concentration at half of the fitted maximal effect; nearly all actives have a fitted effect of over 60% in size
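Light output from Kinase-Glo luciferase with luciferin and 10 uM ATP in 50 mM imidazole pH 7.2, KCl, MgCl2, Tween 20, BSA; compound pin-delivered, 8-min ambient incubation, then luminescence read.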
ALDH1A1 block: inhibitors of human aldehyde dehydrogenase 1A1 | Purified ALDH1A1, NADH fluorescence, propionaldehyde substrate | 220,000 compounds, 7.3% hits | P00352 | AID 1030 | Potency, µM (highest dose often 75.3 µM), for inactives: at the top dose activity, negative = inhibition, actives largely listed as inhibitors;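 further: potency means the concentration at half of the fitted maximal effect; plate controls were no enzyme wells and a reference inhibitor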
* = called active by the depositor; ? = inconclusive; / = no result given; [ ] = dose if it differs, or a comment. Unless noted, the call rests on the fitted dose curve; in most records, active means well fitted inhibition curve with a large enough effect (not every such curve was filed as active); inconclusive means small, poorly fitted or top-dose-only effect, or another doubt; inactive means no such curve, though single readings can be large or run the other way. Unless noted, on the % scale 0 is the no-effect control and ±100 the full control effect.

SMILES | Lamin A splicing | PNC inhibitor | HPGD block | IMPase inh | KinaseGlo FLuc | ALDH1A1 block
Cc1ccc(NC(=O)CN2C(=O)C(C)(C)c3cc(S(=O)(=O)N4CCCCC4)ccc32)c(Br)c1 | 7%[46 µM] | / | / | / | / | /
Cc1cc(C)n2c(Nc3ccccc3C)c(-c3cccs3)nc2n1 | / | / | / | 4 | / | /
CCN(CC)S(=O)(=O)c1ccc(Cl)c(C(=O)Oc2cccnc2)c1 | 7% | 7 | -26% | -8 | 0% | 14µM*
CCOc1ccc(CN(C)C(=O)CCl)cc1 | / | / | / | / | -1% | 0.05µM*
CCC(=O)n1nc(-c2ccccc2)nc1SCC(=O)Nc1ccc(C)cc1 | 4% | 72 | 7.9µM* | 4 | 0% | -1%
N#Cc1c(NC(=O)c2ccccc2)sc2c1CCCCC2 | -5% | 36 | ? | 17 | -12% | ?
Cc1ccc(CN(C(=O)c2ccc(OCC(C)C)cc2)c2ccccn2)o1 | -6%[46 µM] | / | / | / | / | /
COc1cccc(-c2csc(N3CCN(Cc4ccccc4)CC3)n2)c1 | ? | -14 | 25µM* | 4 | -1% | 10µM*
O=C(N/N=C/c1coc2ccccc2c1=O)c1cc(O)cc(O)c1 | / | / | / | / | -1% | ?
CCCCc1nc2ccccc2c(NC(=O)CN2CCCC2)c1CCC | -7% | -100* | -5% | 3 | 1% | ?
O=C(CSc1cccs1)NCCc1ccccc1 | 4% | ? | 14µM* | / | 0% | -7%
COc1ccc2c(CC(=O)NCc3ccc4c(c3)OCO4)coc2c1 | -10% | 48 | -17% | 10 | -1% | 8.9µM*
CCOC(=O)c1cc(C(C)=O)c(=O)[nH]c1C | 14%[9.22 µM] | / | / | / | 0% | 0%
CCC(C)NC(=O)c1nc2c(nnn2Cc2ccccc2Cl)c(=O)[nH]1 (centres undefined) | ? | / | / | / | -3% | -3%
COc1ccccc1C1C(C(=O)Nc2ccccc2)=C(C)Nc2nc(-c3ccccc3)nn21 (centres undefined) | / | / | / | 9 | / | /
O=S(=O)(NCCc1ccc(Cl)cc1)c1ccc(N2CCCCS2(=O)=O)cc1 | -11%[46 µM] | / | / | / | / | /
O=S(=O)(Cc1nc2ccccc2s1)c1ccccc1 | -4% | ? | -6% | -10 | -4% | -6%
COc1ccc(S(=O)(=O)N[C@@H](Cc2ccccc2)C(=O)N2CC[C@@]3(O)CCCC[C@H]3C2)cc1 | 9% | -88* | 0% | 4 | 2% | -15%
CC(C)(C)NC(=O)Cn1c(SCC(=O)NC2CCCCC2)nc2ccccc21 | 28% | -100* | -2% | -1 | -7% | 0%
COc1ccc(Br)cc1C(=O)N/N=C/c1ccc2c(c1)n(C)c(=O)n2C | -2% | -82* | ? | / | 0% | ?
CNC(=O)c1sc(-c2ccc(Cl)cc2)nc1C | -1% | -90* | -10% | -16 | -4% | 7%
O=C(CC(c1ccccc1)c1cc(Br)ccc1O)NCC1(c2ccccc2)CCCC1 (centres undefined) | / | / | / | 9 | / | /
CCN(CC)CCn1cnc2c([nH]c3cccc(OC)c32)c1=O | -8% | 30 | ? | -11[1.84 µM] | 1% | ?
Cc1cccc(NC(=S)NNC(=O)c2cc3c(s2)CCC(C)C3)c1C (centres undefined) | ? | -8 | -24% | / | 0% | 6.3µM*
O=C(NCCC1=CCCCC1)c1ccc2c(c1)N(Cc1ccccc1)C(=O)CS2 | ? | -84* | -15% | 12 | 0% | ?
SMILES | Lamin A splicing | PNC inhibitor | HPGD block | IMPase inh | KinaseGlo FLuc | ALDH1A1 block
COc1ccc(/C=C/C(=O)c2cc(O)ccc2O)cc1 | / | / | ? | / | -13% | ?
CN1CSC2=C(C#N)C(c3cccc(OCc4ccccc4)c3)CC(=O)N2C1 (centres undefined) | ? | 27 | 14µM* | -2 | -1% | 7.9µM*
COc1ccc(-c2nnc(SCC(=O)Nc3ccc(C)c(C)c3)s2)cc1 | 11%[46 µM] | / | / | / | / | /
CCOC(=O)c1cc(-c2ccco2)nn1-c1ccc(C)cc1 | -22%[46 µM] | / | / | / | 1% | 14µM*
CC(C)Oc1ccc(CNC(=O)c2cnc3sc(N4CCCCCC4)nn3c2=O)cc1 | 1%[46 µM] | / | / | / | / | /
COc1ccc(S(=O)(=O)c2c(Nc3ccc(C)cc3)sc(C(=O)c3ccc4c(c3)OCO4)c2N)cc1 | -23%[46 µM] | / | / | / | / | /
COc1cccc(-c2csc(N3CCN(S(=O)(=O)c4ccc(F)cc4)CC3)n2)c1 | 0% | 32 | -11% | 3 | -3% | -17%
Cc1ccccc1Cn1c(Oc2ccccc2F)nc2c1c(=O)n(C)c(=O)n2C | 4%[46 µM] | / | / | / | / | /
Cc1ccsc1/C=C/C1=Cc2c(sc(NC(=O)CSc3n[nH]c(N)n3)c2C#N)C(C)(C)C1 | -1% | -29 | ? | 1 | -1% | ?
O=C(NCCc1ccc(Cl)cc1)c1cnc2sc(N3CCCC3)nn2c1=O | 9%[46 µM] | / | / | / | / | /
CCCCOC(=O)Nc1cccc(C(C)=O)c1 | ? | ? | 28µM* | 7 | -5% | -2%
CC1(C)CC(CC(=O)NNc2nc(-c3ccccc3)cs2)C(=O)O1 (centres undefined) | -8% | -84* | -11% | / | -4% | 1%
Cc1cccc(N2CCN(C(=S)c3ccccc3)CC2)c1 | -4%[46 µM] | / | / | / | 5% | ?
O=C(CSc1n[nH]c(-c2ccc(F)cc2)n1)NCc1ccccc1Cl | -8%[46 µM] | / | / | / | / | /
CC(C)=NNC(=O)c1c(O)c2ccccc2[nH]c1=O | / | / | / | / | / | 13µM*
O=C(O)CC1(CC(=O)Nc2ccc(Oc3cccc(C(F)(F)F)c3)nc2)CCCC1 | / | / | / | / | / | 7.9µM*
O=C(NC1CCCCC1)C(=S)NCCc1ccccc1 | -3%[46 µM] | / | / | / | 2% | 18µM*
O=C(NNc1ccc(Cl)cc1)c1sccc1Cl | 19%[46 µM] | / | / | / | / | 8.9µM*
CC1CCN(S(=O)(=O)c2ccc(Cl)cc2Br)CC1 | ? | ? | ? | 1 | 0% | 7%
O=C(CCSc1ccc(Cl)cc1)c1cccs1 | ? | ? | 20µM* | 12 | -3% | 0.35µM*
CCn1c(=O)n(CC)c2cc(N3CCCCC3)c(NC(=O)Nc3cc(Cl)ccc3OC)cc21 | 3%[46 µM] | / | / | / | / | /
Cn1c(=O)[nH]c(=O)c2c1nc(Br)n2CCC(=O)c1ccccc1 | 3% | -5 | -9% | 3 | -9% | 3.5µM*
